Sampled rows, rich in hits. Any-hit rate of the full collection: about 7.5%.
FLuc modulator: qHTS profiling assay for firefly luciferase inhibitor/activator using purifed enzyme and Km concentrations of substrates (counterscreen for miR-21 project). Luciferin 4-monooxygenase (Photinus pyralis), P08659. Potency, µM (highest dose often 57.5 µM), for the others: top-dose activity change, negative = inhibition, hits mostly inhibitors. purified FLuc, Km substrates, luminescence inhibition. 360,000 compounds, 6.9% hits;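 also: plate controls were vehicle for no effect and reference inhibitor for full effect; nearly all actives have a fitted effect of over 55% in size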
Target sequence (P08659 whole entry, looked up): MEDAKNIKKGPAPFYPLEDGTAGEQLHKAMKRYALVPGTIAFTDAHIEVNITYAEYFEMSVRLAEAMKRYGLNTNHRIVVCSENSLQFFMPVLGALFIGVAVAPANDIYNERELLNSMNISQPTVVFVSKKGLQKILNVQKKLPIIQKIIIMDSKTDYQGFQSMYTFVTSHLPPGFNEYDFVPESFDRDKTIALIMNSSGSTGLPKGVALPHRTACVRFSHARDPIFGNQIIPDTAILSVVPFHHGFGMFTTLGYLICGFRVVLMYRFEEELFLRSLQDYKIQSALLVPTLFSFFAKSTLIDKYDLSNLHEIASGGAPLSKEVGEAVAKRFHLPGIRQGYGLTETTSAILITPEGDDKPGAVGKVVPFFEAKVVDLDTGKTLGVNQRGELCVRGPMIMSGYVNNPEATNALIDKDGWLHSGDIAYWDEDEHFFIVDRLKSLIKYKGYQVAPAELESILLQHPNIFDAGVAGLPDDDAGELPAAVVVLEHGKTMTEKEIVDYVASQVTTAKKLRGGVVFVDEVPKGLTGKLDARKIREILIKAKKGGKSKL
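Biochemical qHTS of compounds, final roughly 60 µM downward over six points, against 10 nM purified firefly luciferase using Km concentrations of substrates (10 uM D-luciferin, 10 uM ATP) in Tris acetate pH 7.5 buffer; luminescence output.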
SMN2 splice up: qHTS Assay for Enhancers of SMN2 Splice Variant Expression | 210,000 compounds, 2.8% hits | Potency, µM (series often up to 46.1 µM), without a hit: top-dose activity change, positive = activation, hits mostly activators | HEK293 SMN2-luciferase splicing reporter, luminescence, 30-36 h | AID 1458, 2008; also: % of control where 0% means no effect; nearly all actives have a fitted effect of over 55% in size
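qHTS luciferase splicing reporter: luminescence rises when SMN2 exon 7 is included in transfected HEK293 cells. Compound exposure lasted 30-36 h at 37C, with 4.5 mM final sodium butyrate as control, followed by a ONE-Glo read.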
ELG1 genotoxic: qHTS screen for small molecules that induce genotoxicity in human embryonic kidney (HEK293T) cells expressing luciferase-tagged ELG1. HEK293T ELG1-luciferase reporter, luminescence, 16 h. Potency, µM (highest dose often 46 µM), without a hit: at the highest dose activity change, positive = activation, hits mostly activators. 330,000 compounds, 1.3% hits; also: % of control where 0% means no effect; nearly all actives have a fitted effect of over 60% in size
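Cells (2,000/well) expressing the ELG1-luciferase fusion are dosed by pin tool and kept 16 hr at 37 °C, 5% CO2. Signal comes from ONE-Glo luciferase reagent after 30 min at room temperature.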
Rab9 prom act: qHTS Assay for Rab9 Promoter Activators. AID 485297, 2010. Potency, µM (top dose mostly 9.22 µM), inactives show at the top dose activation, negative = inhibition, hits mostly activators. 320,000 compounds, 2.8% hits. Huh7 Rab9 promoter-luciferase reporter, luminescence, 24 h; also: % of control where 0% means no effect; nearly all actives have a fitted effect of over 60% in size
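Rab9 promoter-driven luciferase in stably transfected Huh7 cells; 1500 cells/well rested 2 h, exposed to compound in DMSO for 24 h at 37 °C, 5% CO2. Luminescence read 10 min after adding luciferase reagent at ambient temperature.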
NPC1 prom act: qHTS Assay for NPC1 Promoter Activators. Huh7 NPC1 promoter luciferase reporter, 24 h. Potency, µM (titrated, usually from 9.22 µM), without a hit: top-dose activation, most hits filed as activators. 320,000 compounds, 2.4% hits. AID 485313, 2010; also: % of control where 0% means no effect; nearly all actives have a fitted effect of over 60% in size
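Luciferase expression driven by the NPC1 promoter was measured in stably transfected Huh7 cells after a 24 h compound incubation, using a luciferase reagent and a luminescence read.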
The depositor's hits bear a star; ? = inconclusive; nt = not tested or not shown; [ ] = another dose, or the depositor's remark. Calls follow the shape of the dose curve; as a rule, active = well fitted curve in the direction sought with a large enough effect; inconclusive = small, poorly fitted or top-dose-only effect, or another doubt; inactive = no such curve, though single readings can be large; an effect the other way counts as inactive or inconclusive. Potency is read from the fitted curve at half-maximal effect.

SMILES | FLuc modulator | SMN2 splice up | ELG1 genotoxic | Rab9 prom act | NPC1 prom act
Cc1ccc(Oc2c(F)c(F)nc(N3CCCC3)c2F)cc1 | 0.2% | -15.2%[1.84 µM] | 1.8% | -0.8% | -1.5%
CC(=O)NC(C)C(=O)OCC(=O)c1ccc(-c2ccccc2)cc1 (stereo not given) | 13.5µM* | 7.1% | 11.3% | -3.7% | -3.1%
O=C(CNC(=O)C1CCCCC1)OCC(=O)c1ccc(F)cc1 | -0.1% | nt | -0.2% | -9.8% | 8.3%
COC(=O)/C=C1\C(=O)N(c2nc3ccc(OC)cc3s2)C(=S)N1c1ccc(F)cc1 | 0.7% | 15.9% | 0.7% | 1.9% | 1.6%
O=C(NCC1CCCO1)C(c1cccnc1)N(C(=O)Cc1cccs1)c1ccccc1 (stereo not given) | 10.7µM* | -4.7% | 10.1% | ? | ?
N/C(=N\OC(=O)c1ccc(Cl)cc1)c1ccn[nH]1 | 3.01µM* | nt | 2.59µM* | 1.58µM* | 1.26µM*
Cc1cc(C(F)(F)F)n2ncc(-c3ccc(F)cc3)c2n1 | -0.5% | -20.0% | 2.7% | -5.7% | -1.8%
CN(C)c1ccc(/C=C(/C#N)C(=O)NCc2ccccc2)o1 | ? | 12.6µM* | ? | ? | ?
O=C(NCC(c1cccs1)N1CCOCC1)c1ccco1 (stereo not given) | 0.9% | -15.7% | -0.4% | 5.3% | -1.2%
COC(=O)c1cccc(NC(=O)c2cnccn2)c1 | -8.5% | nt | 2.0% | ? | 18.7%
O=C(Nc1ccc(F)cc1)c1ccc(S(=O)(=O)N2CCOCC2)o1 | 3.3% | nt | -6.2% | -3.9% | 3.5%
Oc1ccc(/C=N/Nc2nn3cnnc3c3ccccc23)cc1 | 9.53µM* | nt | 1.1% | 2.2% | ?
Cc1csc2ncc(C(=O)Nc3ccccc3F)c(=O)n12 | ? | 12.6µM* | 11.6µM* | ? | ?
COc1cccc(COc2cc3ccccc3nc2C)c1 | 19µM* | -14.1% | -0.4% | -27.8% | -10.3%
CCOc1ccc(NC(=O)CN(C)CC(=O)Nc2ccc(F)c(F)c2F)cc1OCC | 4.8% | 9.1% | 0.8% | -0.6% | -11.2%
COc1ccccc1C(=O)Nc1nc2ccc(S(C)(=O)=O)cc2s1 | ? | 0.8% | 9.9% | ? | 27.3%
O=C(Nc1cccc(NC(=O)c2ccc(Br)o2)c1)c1ccccc1 | ? | ? | -5.3% | -2.2% | 12.8%
Cc1noc(C(=O)Nc2cc(Cl)ccc2O)c1Cl | -5.1% | nt | -9.1% | 2.9% | 18.7%
O=C(N/N=C/C1CC2C=CC1C2)c1ccccc1O (stereo not given) | 21.3µM* | nt | 0.9% | -9.3% | -0.3%
O=C(CN1C(=O)c2ccccc2C1=O)N1CCN(c2ccccc2)CC1 | 4.6% | ? | -4.3% | 1.4% | -4.3%
O=C(Nc1nccs1)c1ccc(N2C(=O)[C@@H]3[C@H](C2=O)[C@H]2C=C[C@@H]3C2)cc1 | 26.9µM* | nt | ? | 3.55µM* | 2.51µM*
O=C(NCCO)Nc1ccc2nc(-c3ccco3)c(-c3ccco3)nc2c1 | 23.9µM* | 2.6% | 0.1% | -11.4% | -5.0%
Cc1ccc(NC(=O)Cn2c(CCC(=O)O)ccc2-c2cccs2)cc1Cl | ? | -11.3% | 1.5% | -0.6% | -1.6%
COc1ccc(C(=O)N/N=C/c2ccc3cccc(OCc4ccccc4)c3n2)cc1 | 1.51µM* | -2.5% | -6.5% | 21.2% | 19.8%
O=C(N/N=C/c1ccncc1)c1cc([N+](=O)[O-])cc([N+](=O)[O-])c1O | 26.9µM* | 11.4% | 3.1% | -10.0% | -4.2%
SMILES | FLuc modulator | SMN2 splice up | ELG1 genotoxic | Rab9 prom act | NPC1 prom act
CC1CCN(C(=O)CSc2ccc(-c3ccc4c(c3)OCCO4)nn2)CC1 | 10.7µM* | nt | -0.6% | 14.2% | 1.6%
Cc1cc(C(=O)N/N=C/c2ccccn2)n[nH]1 | ? | 2.9% | 12.2% | 23.1% | 9.9%
CN(CCCN1CCOCC1)C(=O)c1cc(COc2ccc(F)cc2F)on1 | 0.1% | nt | 1.7% | -8.0% | -1.2%
C=C(C)C1CC=C(C)/C(=N/NC(=O)COc2ccccc2Cl)C1 (stereo not given) | 4.8% | -24.4% | -7.2% | -7.6% | 0.7%
CCOc1cc(/C=C2/C(=O)NN(c3cccc(Cl)c3)C2=O)ccc1O | 23.9µM* | nt | -2.9% | -0.4% | -0.1%
COc1ccc(-c2noc(CN(C(=O)c3cccs3)C(C)C)n2)cc1 | 4.6% | -28.0% | -5.7% | -2.5% | -1.1%
Cc1ccc(COc2ccc3oc(-c4ccccc4)c(C(=O)O)c3c2)cc1 | 10.7µM* | 11.0% | nt | nt | nt
COc1ccc(/C(C)=N/NC(=O)CNC(=O)Cc2ccccc2)c(OC)c1 | -0.7% | nt | -0.3% | -8.3% | 7.3%
CN(C)c1nc(OCCNC(=O)COc2ccc(Cl)cc2Cl)nc(N(C)C)n1 | -1.8% | -7.9% | -8.6% | 1.2% | 2.9%
CCCCCCSC1=C(C#N)C(=O)NC2(CCCCC2)S1 | 23.9µM* | 19.1% | ? | -2.3% | 2.6%
COc1cccc(-c2cc(C(=O)NCC3CCCO3)c3cc(Br)cc(C)c3n2)c1 (stereo not given) | 2.69µM* | nt | ? | 5.5% | -7.3%
COc1ccc(NS(=O)(=O)c2cccc(C(=O)N(C)CC(=O)Nc3ccc(C)cc3)c2)cc1 | 1.0% | nt | -3.9% | -12.3% | -5.8%
O=C(O)c1cccc(CSc2nnc(-c3ccc(Cl)cc3)o2)c1 | 19µM* | nt | 16.9% | -0.6% | -0.5%
O=C(c1ccccc1)c1ccc2cc(O)ccc2c1 | 15.1µM* | nt | ? | ? | ?
CCC(C)(C)c1ccc(OC(=O)c2cccnc2Cl)cc1 | 4.78µM* | nt | ? | 5.8% | -1.3%
COc1ccc(OCCOC(=O)CNC(=O)c2ccc(Cl)cc2Cl)cc1 | ? | nt | 3.2% | 0.8% | -4.2%
